Experimental data as given in PubChem BioAssay (NCI).
The panel holds about 79,000 compounds, 15% with a hit somewhere; the sample as a whole holds those more often. A number with no mark means an inactive call. Active and inactive are the calls of the source. No stated cut-off is given here; in the data, active means growth inhibition above about 70%; inactive means the rest.

Test: NCI Yeast Anticancer Drug Screen. Data for the rad50 strain (AID 155);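 further: 0% = growth of vehicle-only cultures of the same strain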
Conditions: S. cerevisiae rad50 strain growth inhibition; at 50.0 µM; stronger effect = higher value
Method in brief: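 Compounds were tested on a yeast strain with an engineered DNA damage repair alteration; the reported value is growth inhibition normalised to vehicle treatment.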

In order of rising growth inhibition:
1. CCOC(=O)/C(C)=C(/O)C(=O)OCC  -45.2%
2. CC1=C(Br)C(=O)C(C(C)C)=CC1=O  -38.2%
3. CC(=O)n1[nH]c(=O)n(-c2ccc(Cl)cc2)c1=O  -36.5%
4. CCOC(=O)Nc1nc2ccccc2n1CN1CCOCC1  -32.1%
5. CCCCCCCCCCCCCCCCCC/C(CC)=N/Nc1ccc([N+](=O)[O-])cc1[N+](=O)[O-]  -21.1%
6. NC(CCCCn1nnc2c(=O)[nH]cnc21)C(=O)O (stereo not given)  -12.3%
7. O=[N+]([O-])C1CCC(N=Nc2c(O)ccc3ccccc23)CC1 (stereo not given)  -9.95%
8. c1ccc(CC[n+]2ccncc2)cc1  -8.75%
9. O=C(CO)c1ccc(-c2ccccc2)cc1  -8%
10. CC(=O)OCC(COC(C)=O)C(C)=O  -7.35%
11. CC(=O)CCCCO  -6.8%
12. COC(=O)c1cc(C(=O)OC)cc([N+](=O)[O-])c1  -6.4%
13. CNCC1OC(OC)C2OC(C)(C)OC12 (stereo not given)  -5.05%
14. CCC(CO)N1CNC(=S)NC1 (stereo not given)  -4.8%
15. Cc1c(C)c(C)c2cc3c(C)c(C)c(C)c(C)c3cc2c1C  -4.55%
16. Cc1cc(N=Nc2ccccc2)c2cccnc2c1N  -3.85%
17. NC(=O)c1ccccc1NC(=O)C(=O)Cc1nc2ccccc2[nH]c1=O  -2.55%
18. COCCCC12C=C(OC)C(=O)C=C1OC(c1cc(OC)c(OC)c(OC)c1)C2C (stereo not given)  0%
19. NNC(=O)Nc1ccccc1  3.8%
20. COCn1cnc2c(F)ncnc21  3.85%
21. C=CCOc1cc2c(cc1C(C)c1ccc(OCC)c(C)c1)OCO2 (stereo not given)  4.35%
22. COC(=O)c1c(-c2ccc3c(c2)OCO3)cn(C)c1C  5.7%
23. O=C1c2ccccc2C(=O)N1/N=C\c1ccc(O)cc1  6.8%
24. Cc1ccc(S(=O)(=O)OCC(C)C(c2ccccc2)c2ccccc2)cc1 (stereo not given)  7.45%
25. CC(=O)N/N=C1\NN(C(C)=O)C2(S1)C(=O)Nc1ccccc12 (stereo not given)  7.7%
26. NNc1ncnc2cccc(Cl)c12  7.95%
27. CSc1ccc(NC(=O)Oc2ccc(NC(C)=O)cc2)cc1  8.55%
28. CC(=O)/C(C)=C\c1ccc(C(C)C)cc1  8.85%
29. Cc1ccc(NCC(O)CN2CCCC2)cc1 (stereo not given)  12.3%
30. COCCNC(C)=O  13.8%
31. CCCCCCCCCCCCCCCCS(=O)(=O)N/N=C/c1ccc2c(c1)OCO2  13.9%
32. CC(C)C/C(CC(=O)CCC(=O)Nc1ccccc1[N+](=O)[O-])=N\NC(=O)c1cc2ccccc2cc1O  17.8%
33. CCCCC1(CC)COC2(CCCC2)OC1  18.6%
34. CC(C)C(=O)OC1CCCCC1Cc1ccccn1 (stereo not given)  21.1%
35. ClC(Cl)=C(c1ccccc1)c1ccccc1  30.2%
36. COc1cccc(C(OC(=O)c2ccccc2)c2nncc3ccccc23)c1OC (stereo not given)  32.4%
37. Cc1ccc(C(C)(CCC(=O)O)c2ccc(C)o2)o1  36.2%
38. CCCOC(=O)Nc1cccc(Cl)c1  49.5%
39. COc1ccc2c(c1)CC1c3[nH]c4ccccc4c3CCN1C2 (stereo not given)  52.7%

For `CCC(c1ccc(OC)cc1)c1cc2c(cc1OCCO)OCO2` (stereo not given), the growth inhibition was 70.9% (active).

Test: NCI Yeast Anticancer Drug Screen. Data for the mec2-1 strain (AID 157)
Conditions: S. cerevisiae mec2-1 strain, at 50.0 µM, stronger effect = higher value
Method in brief: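 Using mec2-1 yeast: add compound, measure growth, express inhibition versus vehicle-treated cultures.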

In order of falling growth inhibition:
1. CCC(c1ccc(OC)cc1)c1cc2c(cc1OCCO)OCO2 (stereo not given)  66.3%
2. CC(=O)N/N=C1\NN(C(C)=O)C2(S1)C(=O)Nc1ccccc12 (stereo not given)  52%
3. COc1ccc2c(c1)CC1c3[nH]c4ccccc4c3CCN1C2 (stereo not given)  35.5%
4. NNc1ncnc2cccc(Cl)c12  27.2%
5. CC(C)C/C(CC(=O)CCC(=O)Nc1ccccc1[N+](=O)[O-])=N\NC(=O)c1cc2ccccc2cc1O  24.1%
6. ClC(Cl)=C(c1ccccc1)c1ccccc1  22.4%
7. Cc1ccc(C(C)(CCC(=O)O)c2ccc(C)o2)o1  12.2%
8. COc1cccc(C(OC(=O)c2ccccc2)c2nncc3ccccc23)c1OC (stereo not given)  11.8%
9. c1ccc(CC[n+]2ccncc2)cc1  6.8%
10. NNC(=O)Nc1ccccc1  5.55%
11. Cc1ccc(NCC(O)CN2CCCC2)cc1 (stereo not given)  5.35%
12. CNCC1OC(OC)C2OC(C)(C)OC12 (stereo not given)  5.1%
13. CCCCCCCCCCCCCCCCCC/C(CC)=N/Nc1ccc([N+](=O)[O-])cc1[N+](=O)[O-]  3.7%
14. O=[N+]([O-])C1CCC(N=Nc2c(O)ccc3ccccc23)CC1 (stereo not given)  3.6%
15. CCCCCCCCCCCCCCCCS(=O)(=O)N/N=C/c1ccc2c(c1)OCO2  3%
16. CCCCC1(CC)COC2(CCCC2)OC1  2.25%
17. Cc1ccc(S(=O)(=O)OCC(C)C(c2ccccc2)c2ccccc2)cc1 (stereo not given)  1.9%
18. COC(=O)c1c(-c2ccc3c(c2)OCO3)cn(C)c1C  1.85%
19. COCCNC(C)=O  0.7%
20. CSc1ccc(NC(=O)Oc2ccc(NC(C)=O)cc2)cc1  -0.95%
21. COCn1cnc2c(F)ncnc21  -1.4%
22. NC(=O)c1ccccc1NC(=O)C(=O)Cc1nc2ccccc2[nH]c1=O  -1.55%
23. Cc1c(C)c(C)c2cc3c(C)c(C)c(C)c(C)c3cc2c1C  -1.9%
24. CC(=O)CCCCO  -2.5%
25. CC(C)C(=O)OC1CCCCC1Cc1ccccn1 (stereo not given)  -3.25%
26. O=C1c2ccccc2C(=O)N1/N=C\c1ccc(O)cc1  -3.6%
27. Cc1cc(N=Nc2ccccc2)c2cccnc2c1N  -4.2%
28. CC(=O)OCC(COC(C)=O)C(C)=O  -5.75%
29. CCCOC(=O)Nc1cccc(Cl)c1  -8.7%
30. C=CCOc1cc2c(cc1C(C)c1ccc(OCC)c(C)c1)OCO2 (stereo not given)  -8.95%
31. CCOC(=O)Nc1nc2ccccc2n1CN1CCOCC1  -11.9%
32. O=C(CO)c1ccc(-c2ccccc2)cc1  -12.4%
33. CC(=O)/C(C)=C\c1ccc(C(C)C)cc1  -12.7%
34. COCCCC12C=C(OC)C(=O)C=C1OC(c1cc(OC)c(OC)c(OC)c1)C2C (stereo not given)  -13.1%
35. CCC(CO)N1CNC(=S)NC1 (stereo not given)  -14.1%
36. CC1=C(Br)C(=O)C(C(C)C)=CC1=O  -20.6%
37. COC(=O)c1cc(C(=O)OC)cc([N+](=O)[O-])c1  -21.9%
38. NC(CCCCn1nnc2c(=O)[nH]cnc21)C(=O)O (stereo not given)  -26.2%
39. CC(=O)n1[nH]c(=O)n(-c2ccc(Cl)cc2)c1=O  -37.2%
40. CCOC(=O)/C(C)=C(/O)C(=O)OCC  -56.3%
